Screening results: PubChem, several laboratories
This is a sample that favours compounds with a hit; in the whole collection about 2.2% have one here.
HDAC3 inh: HDAC3 deacetylase inhibitors, primary screen, biochemical, fluorescence, cell-free homogeneous. Histone deacetylase 3 (Homo sapiens), O15379. recombinant HDAC3, fluorogenic peptide/trypsin coupled. inhibition, % at 8.3 µM. hit rate 0.15% among 320,000. AID 2718, 2010; in the data active = inhibition above about 26%, passing the limit was not always enough; inconclusive = no clear call, values can overlap the other calls
Target sequence (O15379 whole entry, looked up): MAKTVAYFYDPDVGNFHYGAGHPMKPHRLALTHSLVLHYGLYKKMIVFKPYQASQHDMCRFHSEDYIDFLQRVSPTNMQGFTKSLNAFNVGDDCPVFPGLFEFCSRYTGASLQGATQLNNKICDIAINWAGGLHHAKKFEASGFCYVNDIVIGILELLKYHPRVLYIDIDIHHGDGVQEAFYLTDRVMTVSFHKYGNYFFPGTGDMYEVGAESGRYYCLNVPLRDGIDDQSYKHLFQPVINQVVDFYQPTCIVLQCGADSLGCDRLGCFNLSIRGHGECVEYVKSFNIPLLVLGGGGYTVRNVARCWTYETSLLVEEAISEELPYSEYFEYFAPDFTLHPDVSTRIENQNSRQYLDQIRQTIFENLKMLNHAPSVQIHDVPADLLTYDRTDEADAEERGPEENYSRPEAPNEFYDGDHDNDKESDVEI
Mot1-301 SUMO: yeast Mot1-301 growth rescue at high temperature, primary screen, SUMOylation pathway inhibitor project, S. cerevisiae, ATP luminescence, 38.5C. S. cerevisiae Mot1-301 growth rescue; percent above DMSO median, 100 means doubled. hit rate 1% among 320,000. growth rescue, % at 18.8 µM;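 active = every valid replicate shows activation above 250% relative to neutral control wells; inactive = the rest, any valid replicate at or below 250%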;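 note: OY570 slx delta 5 strain wells were the positive control but not used for scaling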
PHOSPHO1 block: PubChem AID 1565; recombinant PHOSPHO1, absorbance phosphatase assay; inhibition, % at 13.3 µM; hit rate 1.1% among 290,000; in the data active = inhibition above about 60%
p-CIP stab down: p/CIP-EGFP fusion destabilizers, primary screen, fluorescence, F442A cells. Q05BA5. 16 h. decrease of EGFP signal, % at 10 µM. hit rate 0.01% among 290,000;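 active = EGFP signal decrease of at least 30% at 10 µM or well 3 SD below plate mean, unless failing retest; inactive = the rest, including hits failing retest or dose response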
PvdQ acylase: P. aeruginosa PvdQ acylase inhibitors, primary screen, biochemical, fluorescence, plate reader and imaging, single point; purified PvdQ acylase; inhibition, % at 10 µM; hit rate 0.063% among 340,000; AID 488965, 2010; in the data active = inhibition above about 30%, passing the limit was not always enough; inconclusive = no clear call, values can overlap the other calls;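 note: 0% = vehicle neutral wells and 100% = reference inhibitor wells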
JMJD2C inh: inhibitors of GASC-1 histone demethylase, primary screen, biochemical, fluorescence, DELFIA europium; Lysine-specific demethylase 4C (Homo sapiens), Q9H3R0; GST-JMJD2C(1-420) H3K9me3 demethylation; inhibition, % at 2.35 µM; hit rate 0.069% among 330,000;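 active = more than half of a compound's replicate wells show inhibition beyond 50%, single wells judged on their own value; inconclusive = some, but no more than half, of replicates pass 50% inhibition; inactive = no replicate passes 50% inhibition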;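 note: signal counts dimethyl H3K9 product captured on neutravidin plate; 0% = median of DMSO wells and 100% = 0.3 times that DMSO median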
Numbers without * were called inactive; ? = inconclusive; nt = no result given.

SMILES	HDAC3 inh	Mot1-301 SUMO	PHOSPHO1 block	p-CIP stab down	PvdQ acylase	JMJD2C inh
O=C(NNc1ncnc2c1cnn2-c1cccc(Cl)c1)c1ccco1	-3	7	33	6	-5	4
O=S1(=O)c2cccc3cccc(c23)N1CCBr	3	-26	36	-13	0	-20
CCOc1ccc(CN2CCN(CCCc3ccccc3)CC2CCO)cc1 (stereo not drawn)	-4	-14	nt	15	8	0
Cc1cc(C(=O)CSc2nnnn2C)c(C)n1C1CC1	5	-19	4	5	-5	-19
COCC(C)n1c(SCC(=O)NNC(=O)c2ccc(F)cc2)nc2ccccc2c1=O (stereo not drawn)	nt	346*	-11	12	-4	25
COc1cc2c(cc1OC)CN(C(=O)CSc1n[nH]c(N)n1)CC2	-1	33	7	-4	-20	54*
Cc1ccc(C(=O)NCC(=O)N2CCc3ccccc3C2)cc1C	1	319	24	2	-6	-3
COc1ccc(-c2c(C)[nH]n3c(=O)c(Cc4ccccc4)c(C)nc23)cc1	-4	-16	-2	-6	-5	21
CC1CCC(NC(=O)c2cccc(S(=O)(=O)NCc3ccccc3)c2)CC1 (stereo not drawn)	4	9	nt	nt	-3	-7
O=C(O)CCCC(=O)Nc1nc(-c2ccc(F)cc2)cs1	-19	-8	24	3	-6	1
COc1ccc(OCC(=O)N/N=C/C(C)=C/c2ccco2)c(Br)c1	-5	475	-9	4	-10	67*
COc1cnn(-c2ccc(C)cc2)c(=O)c1SCc1ccccc1	10	344	81*	-13	-11	-8
O=C(Nc1ccc(-c2cn3ccsc3n2)cc1)C1CCCC1	?	nt	54	-8	-10	-2
COc1ccccc1/C=C1\SC(=S)N(CC(=O)Nc2nnc(C)s2)C1=O	-1	-17	15	-1	nt	-9
COc1cc(/C=N/NC(=O)CSc2ccccn2)ccc1OC(C)C	nt	3	36	0	-8	-3
CCC1CCCCN1S(=O)(=O)c1ccc(C(=O)Nc2nnc(C3=COCCO3)o2)cc1 (stereo not drawn)	16	0	-16	6	-6	-6
Cc1nc([N+](=O)[O-])c(SCC(O)CCl)n1Cc1ccc(Cl)cc1 (stereo not drawn)	6	-12	15	3	-3	-31
CC1CCCCC1NC(=O)C1CCC(CNS(=O)(=O)c2ccc(F)cc2)CC1 (stereo not drawn)	1	295*	29	3	-18	-6
O=C(O)C1Nc2c(C(=O)N3CCOCC3)cccc2C2C=CCC12 (stereo not drawn)	-3	-13	63*	0	-7	-3
C[C@H](NC(=O)c1nc[nH]c1C(=O)N[C@@H](Cc1ccccc1)C(=O)OC(C)(C)C)c1ccccc1	28*	8	26	-2	-10	-2
O=[N+]([O-])c1ccc(/C=N/n2cnc3ccccc32)s1	-6	378*	12	0	-7	2
C=CCN(CC=C)C(=O)C1CCN(S(=O)(=O)c2ccc(N3CCCC3=O)cc2)CC1	-4	-2	32	-6	-9	5
O=C(CN1C(=O)C2CC=CCC2C1=O)Nc1ccc(S(=O)(=O)N2CCOCC2)cc1 (stereo not drawn)	0	297*	20	3	-7	-3
CCn1c(-c2cccc(Cl)c2)n[nH]c1=S	-4	-2	95*	-1	-15	1
CC1CCN(S(=O)(=O)c2nnc(NC(=O)c3cccc(Cl)c3)s2)CC1	1	3	33	-21	-10	-11
SMILES	HDAC3 inh	Mot1-301 SUMO	PHOSPHO1 block	p-CIP stab down	PvdQ acylase	JMJD2C inh
COc1ccc(CC(=O)NC(C)c2ccc3ccccc3c2)cc1 (stereo not drawn)	-4	-5	nt	-8	3	-3
CC1CCC2(CC1)NC(=S)N(c1ccccc1)N2 (stereo not drawn)	-4	107	100*	-1	-14	-1
COC(=O)C(CO)Nc1ncnc2onc(-c3ccc(F)cc3)c12 (stereo not drawn)	-3	120	14	8	-6	7
COCCCNC(=O)COc1ccc(S(=O)(=O)Nc2ccccc2)cc1	4	-11	-8	-3	0	0
C[N+]1(CCOc2ccc([N+](=O)[O-])cc2)CCOCC1	7	15	97*	-8	4	13
COc1cc(N=c2ssnc2Cl)cc(OC)c1	?	243	48	-11	-17	6
Cc1nn(C)cc1CN(C)S(=O)(=O)c1cccc([N+](=O)[O-])c1	-1	550*	47	-4	-11	5
Cc1ccc(-n2cc(C(C)(C)C)[nH]c2=S)cc1	-4	1	93*	2	-6	-4
CCOc1ccc(S(=O)(=O)N2CCCCC2)cc1NC(=O)CC1OC(=O)c2ccccc21 (stereo not drawn)	0	-1	nt	nt	-9	-10
CCOc1ccc(C2CC(=O)n3nc(C45CC6CC(CC(C6)C4)C5)nc3S2)cc1OC (stereo not drawn)	?	-12	84*	-2	-10	8
CCN(Cc1cnn(C)c1)C(=O)CC1C(=O)NCCN1Cc1cccc(OC)c1OC (stereo not drawn)	2	3	27	10	3	13
Cc1ccc2nc(SCC(=O)N(C)C3CCS(=O)(=O)C3)[nH]c2c1 (stereo not drawn)	-3	5	nt	nt	-5	8
CCCc1nnc(NC(=O)Cn2c(=O)oc3cc(Br)ccc32)s1	1	5	100*	13	-17	8
CCOc1ccc(N=c2oc3cc(O)ccc3cc2C(=O)NCC2CCCO2)cc1 (stereo not drawn)	-1	357*	-12	2	-7	-2
O=C(CN1CCCCCC1)Nc1ccc(S(=O)(=O)N2CCOCC2)cc1	4	7	-25	-22	5	31
CCCCCCCCCn1c2c(c(=N)c3c1CCC3)CCC2	-1	483*	17	-14	-2	-9
NS(=O)(=O)c1ccc(-c2ccc(/C=N/NC(=O)c3ccc([N+](=O)[O-])cc3)o2)cc1	0	311*	49	2	4	-15
Cc1cccc(NC(=O)Cn2nc(-c3ccco3)ccc2=O)c1C	-2	162	19	-13	0	0
Cc1ccc(C(=O)N/C(=C\c2cccs2)C(=O)NCC2CCCO2)cc1C (stereo not drawn)	6	0	-42	-15	-15	-7
CC1Oc2ccccc2C=C1/C=N/Nc1ccc(C(=O)O)cc1 (stereo not drawn)	-1	402*	24	-22	10	-8
O=C(CN1C(=O)CC(c2ccccc2)S(=O)(=O)c2ccccc21)N1CCCCC1 (stereo not drawn)	-1	nt	-26	12	-10	-8
CCCCn1c(N)c(N(CC)C(=O)c2c(CC)noc2C)c(=O)[nH]c1=O	6	4	nt	nt	3	-1
Cc1ccc(NCc2nnc(SCC(=O)c3ccc4c(c3)OCCO4)o2)c(C)c1	85*	2	-18	-10	-1	2
O=C(Cc1cccs1)Nc1cccc(-c2nc3cc4ccccc4cc3[nH]2)c1	-23	811*	21	4	1	0
